Experimental data published in PubChem BioAssay (NCI).
Compounds without any hit were thinned out: in the full panel of roughly 83,000, 20% have a hit.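 Growth was measured after 48 h exposure to one concentration of compound in 96-well plates. Values under 10 count as active.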 Active and inactive are the calls of the source.

These compounds were tested on M14 melanoma (assay: NCI-60 one-dose screen, 48 h (100 = growth as untreated, 0 = no growth, -100 = all killed)). Conditions: 10 µM unless noted.
Protocol: Growth inhibition of the M14 human tumor cell line is measured as a screen for anti-cancer activity. Cells are grown in 96 well plates and exposed to the test compound for 48 hours. Compounds are tested at a single concentration, which is 10^-5 M for most compounds. The reported endpoint is percent growth (GI% or GIPRCNT), where numbers from 0 - 100% represent growth inhibition, and numbers from -100% - 0 represent cell death. For example, a value of 40 represents 60% growth inhibition. A value of 0 means no net growth occurred over the course of the experiment. A value of -40 indicates 40% of cells at the beginning of the experiment died by the end of the experiment. A value of -100 means all cells are dead at the end of the experiment.
NCI-60 Human Tumor Cell Lines Screen was performed using the standard one-dose NCI protocol, which is described in more detail at https://dtp.cancer.gov/discovery_development/nci-60/default.htm.
Compounds with GIPRCNT values below 10 were considered active. Activity score was based on GIPRCNT using the following formula: […]
Score is 0 for GIPRCNT values of 100 or above, 50 for GIPRCNT values of 0, and 100 for GIPRCNT values of -100.

Structure (SMILES) | growth
CCN1C(=S)N(c2ccccc2)C2NC(=O)N(/N=C/C=C/c3ccccc3OC)C21 (stereo not given) | 92.6% (inactive)
Nc1cc(-c2c[nH]c3ccc(Cl)cc23)nc2cc(-c3c[nH]c4ccc(Cl)cc34)nn12 | 48.6% (inactive)
COC1CCN(Cc2ccc3c(NNC(=O)c4cnccn4)nc4cc(F)ccc4n23)C1 (stereo not given) | 3.22% (active)
O=C(c1ccc(O)cc1)C1[C@H](c2ccc(Cl)cc2)[C@@H](c2ccccc2)NC12C(=O)Nc1ccc(Cl)cc12 (stereo not given in full) | 47.7% (inactive)
COc1ccc(Cc2nn(CC(=O)N/N=C/c3ccc(Cl)cc3)c(=O)c3c(C)noc23)cc1 | 89.9% (inactive)
N#Cc1ccc(/C=N/NC(=O)c2[nH]c3ccc(Br)cc3c2-c2ccccc2)s1 | 9% (active)
Clc1ccc2oc3c(NCCCn4ccnc4)c4ccccc4nc3c2c1 | 49.7% (inactive)
Cn1c(SCC(=O)Nc2ccc(-c3nc4ccc([N+](=O)[O-])cc4[nH]3)cc2)nc2ccccc2c1=O | 96.3% (inactive)
Cc1[nH]nc2ncc(C#Cc3cncc(C(=O)Nc4ccc(CN5CCN(C)CC5)c(C(F)(F)F)c4)c3)cc12 | -17.1% (active)
c1ccc2c(NCCCN3CCOCC3)c3oc4ccccc4c3nc2c1 | -32% (active)
COc1ccc2[nH]cc(-c3cc(N)n4nc(-c5c[nH]c6ccc(OC)cc56)cc4n3)c2c1 | -78.3% (active)
COc1ccc(/C=C2\SC(=Nc3cc(C)on3)NC2=O)cc1 | 92.2% (inactive)
COc1cccc(COc2ccc(/C=C3/C(=O)Nc4cc(Cl)ccc43)cc2)c1 | 104% (inactive)
NC(=O)c1c(NC(=O)c2ccc(C3CCCCC3)cc2)sc2c1CCC(=O)C2 | 18% (inactive)
Nc1c(C(=O)Nc2ccc(Cl)cc2)sc2nc(-c3cnccn3)cc(-c3cccs3)c12 | 89.2% (inactive)
CN1CCc2c(sc3ncnc(N/N=C/c4ccc(Cl)c(Cl)c4)c23)C1 | -11.8% (active)
COc1ccccc1/C=C/C=N/NC1=NC2C(S1)N(C)C(=O)N2C (stereo not given) | 19% (inactive)
Cc1ccc(-c2nc(C(Cl)Cl)nc3cc(-c4ccccc4)nn23)cc1 | -11.1% (active)
CCCSc1nc(Nc2ccc(/C(C)=N\NC(N)=S)cc2)c(C#N)c(-c2ccc(OC)cc2)n1 | 79.5% (inactive)
O=C(N/N=C/c1ccc(Cl)s1)c1[nH]c2ccc(Br)cc2c1-c1ccccc1 | 5.47% (active)

Structure (SMILES) | growth
CNC(=O)c1cc(-c2ccc(NC(=O)Nc3ccc(N4CCN(C)CC4)c(C(F)(F)F)c3)cc2)nc2cccnc12 | -94.2% (active)
CCN1C(=S)N(CC)C2C1N=C(SC)N2/N=C/C=C/c1ccccc1[N+](=O)[O-] (stereo not given) | 108% (inactive)
COc1ccc(N/N=C/c2c(-c3ccc(S(C)(=O)=O)cc3)nc3ccccn23)cc1 | 18.4% (inactive)
CCOC(=O)c1sc(NCC(=O)Nc2cccc([N+](=O)[O-])c2)c(C(=O)OCC)c1C | -73% (active)
C#Cc1nc(C2=C(C)C(O)/C(=N/O)C2)cs1 (stereo not given) | 93.8% (inactive)
O=C(CSc1nc2sc3c(c2c(=O)n1-c1ccc(Cl)cc1)CCCC3)NNC(=O)Nc1cccc(C(F)(F)F)c1 | 32.1% (inactive)
CCOC(=O)c1csc(NC(=O)CSc2nc3sc4c(c3c(=O)n2-c2ccc(Cl)cc2)CCCC4)n1 | 93.1% (inactive)
COc1cccc(NC2=CC(=O)C(C)=C(C)C2=O)c1 | 97% (inactive)
O=C1Nc2cc(Cl)ccc2/C1=C\c1ccc(OCc2ccc([N+](=O)[O-])cc2)cc1 | 83.3% (inactive)
N#Cc1nc(-c2ccccc2)oc1S(=O)(=O)N1CCN(CCc2ccccn2)CC1 | 15.2% (inactive)
Cc1nc(-c2cc3ccccc3oc2=O)ccc1C(=O)/C=C/c1ccc(Cl)c(Cl)c1 | 107% (inactive)
Cc1c(NC(=O)CSc2nc3sc4c(c3c(=O)n2-c2ccc(Cl)cc2)CCCC4)c(=O)n(-c2ccccc2)n1C | 95.2% (inactive)
COc1ccc(C(=O)c2cc(C(=O)/C=C/c3c(Cl)cccc3Cl)c3cc(C)ccn23)cc1 | 99.5% (inactive)
N/C(=N\c1nc2c(Br)cccc2s1)C(Br)Br | 10.9% (inactive)
O=C1[C@H]2Cc3c([nH]c4ccccc34)[C@@H](c3ccc(Br)cc3)N2C(=O)CN1C1CCN(Cc2ccccc2)CC1 | 35.8% (inactive)
[Cl][Ru].c1ccc(-c2cccc(-c3ccccn3)n2)nc1.c1ccc(-c2ccnc3c2ccc2c(-c4ccccc4)ccnc23)cc1 | 71.1% (inactive)
Nc1cc(-c2c[nH]c3ccccc23)nc2cc(-c3c[nH]c4ccccc34)nn12 | 29.3% (inactive)
O=C(Oc1ccc2ccc(=O)oc2c1)c1ccc(Cl)cc1 | 107% (inactive)
COc1ccc(-c2nc3ccc(-c4nnc(SCC(=O)Nc5ccc(C(=O)/C=C/c6ccccc6)cc5)o4)cc3[nH]2)cc1OC | 108% (inactive)
COc1cc(N=Cc2sc(Nc3nccs3)nc2O)cc(OC)c1OC | 79.9% (inactive)
